This excerpt belongs to a sample that is enriched for hits.
14-3-3g Raf – modulators of 14-3-3 gamma protein binding, primary screen, biochemical, fluorescence polarization; FP, 14-3-3gamma / TMR-pS259-Raf peptide binding; 160,000 compounds, 0.19% hits; AID 422, 2006; inhibition, % at 40 µM; 14-3-3 protein gamma (Homo sapiens), P61981; in the data active means inhibition above about 30%;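 further: 0% = protein plus tracer without compound and 100% = blank with tracer alone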
Target sequence (P61981 whole entry, looked up): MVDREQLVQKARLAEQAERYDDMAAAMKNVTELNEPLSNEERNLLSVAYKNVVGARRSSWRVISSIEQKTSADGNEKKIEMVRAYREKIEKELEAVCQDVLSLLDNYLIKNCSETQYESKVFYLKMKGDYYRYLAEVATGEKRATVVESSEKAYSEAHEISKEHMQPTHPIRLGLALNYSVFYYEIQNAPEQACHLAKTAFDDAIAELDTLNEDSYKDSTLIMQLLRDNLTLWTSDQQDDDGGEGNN
Starred values were filed as active, the others as inactive; + = active, no number; ! = repeats disagree.

SMILES	14-3-3g Raf
O=C(Nc1ccccc1Cl)c1cc(S(=O)(=O)N2CCCc3ccccc32)ccc1F	3.9
COc1ccc(OC)c(NC(=O)c2cc(S(=O)(=O)N(C)Cc3ccccc3)ccc2F)c1	-25.9
COc1ccc(Br)cc1C1Nc2ccc(C(=O)O)cc2C2C=CCC21 (configuration not stated)	-121.6
O=C1c2ccccc2-c2onc3ccc(NCCCn4ccnc4)c1c23	2.4
Oc1ccc(NCc2cccs2)cc1	52.1*
Cc1ccc(C2/C(=C(\O)c3ccc(Br)cc3)C(=O)C(=O)N2CCN2CCOCC2)cc1 (configuration not stated)	-7.2
COc1cccc(NC(=O)C2C3C=CC4(O3)C2C(=O)N(CC2COc3ccccc3O2)C4C(=O)NC2CCCCC2C)c1 (configuration not stated)	0.5
CC(=O)N(C1=C(NC(C)C)C(=O)c2ccccc2C1=O)c1cccc(Br)c1	-14.5
Cc1ccc(NC(=O)c2cc(S(=O)(=O)NC3CCCCC3C)ccc2F)cc1Cl (configuration not stated)	4.1
CN(C)c1ccc(N=Cc2nc(-c3ccccc3)oc2O)cc1	111.9*
CCCCOc1ccc(C(C)N)cc1 (configuration not stated)	-1.5
Cc1cccn2cc(-c3cccc(NC(=O)c4cc5ccccc5oc4=O)c3)nc12	-4.9
O=C(O)Cn1c2ccccc2c2nn3cc(-c4ccccc4)nc3nc21	118.8*
Cc1ccc2cc3cc(C(=O)NCCCN4CCC(C)CC4)oc3nc2c1	6.5
Cc1cccn2cc(-c3cccc(NC(=O)CC(C)C)c3)nc12	-10.4
O=[N+]([O-])c1cccc(NCc2cccs2)c1	0.4
CCn1c(CSc2nnc3ccccn23)nc2cc(C(=O)O)ccc21	138.6*
Cc1cccc(-c2nc3ccccc3c(=O)n2Cc2ccccc2Cl)c1	-3.3
CCOc1ccc(S(=O)(=O)N=C2C=C(Nc3ccc(OC)cc3)C(=O)c3ccccc32)cc1	-3.1
COc1ccc2nc(C)cc(Nc3ccc(F)cc3)c2c1	-66.4
Cc1cc(=O)oc(C)c1C(=O)NCc1ccccc1Cl	-9.0
Cc1ccc(Cn2c(SCC(=O)N3CCCC3)nc3c(sc4ccc([N+](=O)[O-])cc43)c2=O)cc1	-4.5
O=C(CN1C(=O)c2ccc([N+](=O)[O-])cc2C1=O)Nc1ccc(Br)cc1C(=O)O	-1.8
O=C(O)CCCNc1cc(N2CCCCCC2)c2noc3c2c1C(=O)c1ccccc1-3	66.9*
CC1CCCC(C)N1C(=O)c1ccc2c(c1NCCO)C(=O)c1ccccc1C2=O (configuration not stated)	-268.1
SMILES	14-3-3g Raf
Cc1ccc(C(C)C)c(Oc2ccc(N3C(=O)C4C5CCC(C5)C4C3=O)cc2)c1 (configuration not stated)	-3.1
CCOC(=O)c1ccc(NC(=O)c2ccc(OC)cc2)cc1	0.9
Nc1ccc(NCCO)c(N)c1	90.7*
CCOC(=O)C1=C(N)Oc2cc(O)ccc2C1c1cccnc1 (configuration not stated)	-11.6
CCCCNC(=O)c1c(CC)c(-c2ccccc2)nc2ccccc12	-6.5
Nc1c2c3c(c(Cl)ccc3[nH]c1=O)C(=O)c1ccccc1-2	-4.4
NCCNc1ccc2c3c(cccc13)C(=O)N(c1ccc(Cl)cc1)C2=O	62.9*
Cc1cc(C)cc(NC(=O)COc2cc(C)cc(C)c2)c1	-10.4
COc1ccc(C=Nc2ccc3ncccc3c2)cc1	13.6
NC(=O)c1ccc(N2CCCCC2)c(N2C(=O)C3C4C=CC(C4)C3C2=O)c1 (configuration not stated)	1.6
Cc1ccccc1-n1c(SCc2ccccc2)nnc1-c1cccnc1	1.3
O=C(NCc1ccccn1)C1CCN(S(=O)(=O)c2cnc[nH]2)CC1	58.7*!
COC(=O)CSc1ccc2c3c(cccc13)C(=O)c1ccccc1-2	20.2
O=C(O)CCCNc1cc(N2CCN(c3cccc(C(F)(F)F)c3)CC2)c2noc3c2c1C(=O)c1ccccc1-3	-122.7
COc1ccc(Nc2c3c4c(c(Br)ccc4n(C)c2=O)C(=O)c2ccccc2-3)cc1	-39.5
Cc1ccc2cc3cc(C(=O)NCCCN4CCN(C)CC4)oc3nc2c1	65.8*
Nc1ccc(C(=O)Nc2ccc(N)cc2N)cc1	-32.8
O=[N+]([O-])c1cccc(N=Cc2ccc(OCc3cccc(Cl)c3)cc2)c1	-0.8
COc1ccc2c(c1N)C(=O)c1ccccc1C2=O	-80.5
CCC(=O)N1CCc2cc(Br)cc(S(=O)(=O)CCC(=O)N(CC)c3ccc4c(c3)OCO4)c21	-9.2
COc1cccc2c3c(c(C)nc12)CC(C)S3 (configuration not stated)	-6.4
COC(=O)C(Br)C12CC3CC(CC(O)(C3)C1)C2 (configuration not stated)	7.9
O=C(O)CCCN1C(=O)c2cccc3c(O)ccc(c23)C1=O	137.5*
O=C1Nc2ccccc2Oc2cc([N+](=O)[O-])cc(Oc3ccccc3)c21	-78.9
C=CCOC(=O)C1=C(C)NC(=O)NC1c1cccc(Oc2ccccc2)c1 (configuration not stated)	-4.6
SMILES	14-3-3g Raf
O=C1c2ccccc2-c2c(Nc3ccccc3)c(=O)[nH]c3cccc1c23	91.7*
CC1=C(C(=O)OC2CCCC2)C(c2coc3ccc(C)cc3c2=O)C2=C(CC(c3cccs3)CC2=O)N1 (configuration not stated)	3.3
CCOC(=O)c1ccc(N2C(=O)c3cccc4c(Cl)ccc(c34)C2=O)cc1	-40.8
CCCSc1nnc2c(n1)OC(c1cccc(C)n1)Nc1ccccc1-2 (configuration not stated)	-5.3
Cc1ccc(CNC(=O)c2c(C)cc(=O)oc2C)cc1	-3.9
O=C1c2ccccc2C(=O)c2c(I)cccc21	3.0
Cc1ccc(S(=O)(=O)Nc2cc(C(=O)NCCc3ccccc3)ccc2N2CCCC2)cc1	-20.5
CCN(CC)c1ccc2cc(C(=O)c3cc4ccc(N(CC)CC)cc4oc3=O)c(=O)oc2c1	77.2*
Cc1cc(C)cc(-n2ccnc2SCC(=O)NC2CCCC2)c1	30.7*
Cc1ccc(CSc2nnc3c(n2)OC(c2ccncc2)Nc2ccccc2-3)cc1 (configuration not stated)	75.9*
COC(=O)C1=C(C)NC(=S)NC1c1ccc(N(C)C)cc1 (configuration not stated)	-3.1
Cc1ccc(C2C3=C(Nc4ncnn42)c2ccccc2OC3c2cccs2)cc1 (configuration not stated)	-10.7
O=C(O)c1ccc2c(c1NCCO)C(=O)c1ccccc1C2=O	30.5*
CCN(CC)c1ccc2cc(C(=O)Nc3ccccn3)c(=O)oc2c1	7.0
CC(=O)Nc1ccc(N=Cc2nc(-c3ccc(C)cc3)oc2O)cc1	-6.5
Cn1c(=O)c(C(=O)NCCO)c(O)c2ccccc21	-0.5
COc1cc2c(cc1OC)C(COc1ccccc1OC)N(C(=O)c1ccccc1C(F)(F)F)CC2 (configuration not stated)	-15.0
CCn1cc(C(=O)OCc2ccccc2Cl)c(=O)c2ccc(C)nc21	3.4
O=C(O)CCCNc1cc(N2CCC3(CC2)OCCO3)c2noc3c2c1C(=O)c1ccccc1-3	-52.3
COC(=O)c1cccc([N+](=O)[O-])c1C(=O)Nc1c(C)n(C)n(-c2ccccc2)c1=O	17.0
Cc1ccccc1Nc1ccc2noc3c2c1C(=O)c1ccccc1-3	-223.1
CSc1nnc2c3cc(F)ccc3n(Cc3ccccc3)c2n1	112.8*
O=C(O)c1cccc(NC(=O)c2cccc3c2C(=O)c2ccccc2-3)c1	-11.6
CCN1/C(=C/c2ccc3ccccc3[n+]2CC)Sc2ccc(C)cc21	-236.3
O=C(Nc1ccc(-c2nc3cc(Cl)ccc3o2)cc1)c1cc([N+](=O)[O-])ccc1Cl	-81.5

Bioassay records: PubChem, Emory University Molecular Libraries Screening Center
